About 83,000 compounds went through this panel and 20% of them were active in at least one assay; those are over-represented in the sample as a whole.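 Note: values are percent growth. 100 is the growth of untreated cells, values between 100 and 0 indicate rising inhibition; between -100 and 0 indicates cell death.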 A number with no mark means an inactive call. Activity calls are given as the source filed them. Rule for the calls: active = growth percent below 10; inactive = the rest.
Assays:
Assay in all cases: NCI-60 one-dose screen, 48 h (100 = growth as untreated, 0 = no growth, -100 = all killed)
Conditions in all cases: 10 µM unless noted
NCI-H23 lung = tested on: NCI-H23 lung
NCI-H226 lung = tested on: NCI-H226 lung
NCI-H322M lung = tested on: NCI-H322M lung
HOP-62 NSCLC = tested on: HOP-62 NSCLC
NCI-H460 lung = tested on: NCI-H460 lung
HOP-92 NSCLC = tested on: HOP-92 NSCLC
NCI-H522 lung = tested on: NCI-H522 lung
A549/ATCC NSCLC = tested on: A549/ATCC NSCLC
786-0 renal = tested on: 786-0 renal
COLO 205 colon = tested on: COLO 205 colon

Structure (SMILES)	growth (NCI-H23 lung)	growth (NCI-H226 lung)	growth (NCI-H322M lung)	growth (HOP-62 NSCLC)	growth (NCI-H460 lung)	growth (HOP-92 NSCLC)	growth (NCI-H522 lung)	growth (A549/ATCC NSCLC)	growth (786-0 renal)	growth (COLO 205 colon)
CC(=O)Oc1ccc(C(OC(C)=O)OC(C)=O)cc1	95.4%	108%	98.9%	95%	111%	113%	85.4%	108%	95.3%	112%
O=S(=O)(O)c1ccc(F)cc1	96.1%	103%	97.3%	92.6%	111%	116%	82.8%	101%	103%	114%
N#CC1=C(N)Oc2c(ccc3ccccc23)C1c1cc(=O)oc2ccc(Cl)cc12 (stereo not given)	32.9%	98.3%	44.2%	33.3%	8.96% (active)	87.5%	5.22% (active)	26.6%	29.4%	-16.4% (active)
C=CCn1c(SCC(=O)Nc2ccc(C(=O)/C=C/c3cc(OC)c(OC)c(OC)c3)cc2)nnc1-c1ccc(OC)cc1	22.2%	-36.5% (active)	17.3%	-32.5% (active)	0.762% (active)	21.3%	-16.8% (active)	4.04% (active)	-30.8% (active)	-7.79% (active)
COc1ccccc1C(OC(C)=O)OC(C)=O	98.7%	94%	97.5%	104%	107%	115%	78%	79.5%	97.7%	110%
CCCCCCCCCCCC(=O)OCCNC(=O)C[n+]1ccccc1	107%	98.7%	99.4%	102%	120%	68.7%	102%	104%	112%	105%
O=c1c2ccccc2[nH]n1Cc1ccc2c(c1)OCO2	106%	92.6%	97.6%	97.1%	0.543% (active)	90.2%	99.4%	99.6%	93.3%	116%
O=C(Nc1ccc(-n2cc(-c3ccncc3)c(-c3ccc(O)c(Cl)c3)n2)cc1)c1cc(C(F)(F)F)cc(C(F)(F)F)c1	82%	93.7%	75.2%	81.2%	45%	6.71% (active)	62.8%	54.8%	53.1%	82.6%
O=C(NNC(=O)c1ccc([N+](=O)[O-])cc1)c1ccc([N+](=O)[O-])cc1	94.8%	99.3%	120%	90.8%	105%	106%	84%	99.3%	95%	115%
O=C(Nc1cccc(-n2ccc3c(NC(=O)c4ccccc4)nccc32)c1)c1cc(N2CCOCC2)cc(C(F)(F)F)c1	19.8%	28.7%	30.8%	36.6%	-11% (active)	29.3%	-47.5% (active)	-8.84% (active)	-31.6% (active)	-51.4% (active)
Cc1ccc(-c2cn3cc([N+](=O)[O-])ccc3n2)cc1	83.5%	72.2%	95.9%	91.4%	97.6%	110%	71.3%	85.5%	91.9%	94.4%
COc1ccc(-n2c(-c3ccc(NC(=O)CCCl)cc3)nnc2-c2cc(OC)c(OC)c(OC)c2)cc1	54.8%	68.8%	59.4%	54.8%	7.54% (active)	46.1%	43.8%	30.2%	75.4%	8.54% (active)
CCCCOc1nc2ccc(Cl)cc2cc1/C=C/C(=O)/C=C/c1ccc(Cl)cc1	79.8%	92.9%	95.7%	101%	103%	87.1%	74.8%	84.4%	94.1%	62%
CCOC(=O)NNc1nncc2ccccc12	95.4%	104%	102%	102%	110%	95.1%	103%	104%	99.1%	105%
O=C1CN(CCN2CC(=O)NC(=O)C2)CC(=O)N1	95.9%	94.7%	84.3%	93.4%	117%	72.3%	97.1%	101%	97.1%	118%
NS(=O)(=O)c1ccc(CCN2C(=O)/C(=C\c3ccc(Cl)cc3)C=C2c2ccc(Oc3ccccc3)cc2)cc1	84%	72.7%	79.2%	95.9%	69%	84.7%	56.1%	51.8%	91.1%	80%
COc1ccc(-c2nn(-c3ccc(NC(=O)c4cc(C(F)(F)F)cc(C(F)(F)F)c4)cc3)cc2-c2ccncc2)cc1Cl	72.1%	91.1%	87.4%	67%	57.7%	48.7%	71.2%	59.5%	44.1%	85.6%
O=C(CSc1nnc(-c2ccc(Cl)cc2)o1)Nc1ccc(C(=O)/C=C/c2ccccc2)cc1	93.3%	107%	90.5%	107%	97.7%	106%	86.7%	96%	97.8%	116%
Cc1ccc[n+](CC(=O)c2cccc3ccccc23)c1	102%	96.2%	97%	100%	111%	97.1%	101%	111%	93.8%	101%
O=C(Nc1ccc(-n2ccc3c(NC(=O)c4ccccc4)ncnc32)cc1)c1ccc(Cl)c(C(F)(F)F)c1	56.5%	32.3%	44.1%	45.6%	-30.5% (active)	89.4%	11.3%	-40.8% (active)	54.9%	33.3%
O=C(O)c1cccc(S(=O)(=O)c2ccccc2)c1	96.8%	96.8%	98.6%	103%	100%	82.8%	93.5%	102%	108%	104%
COc1cc(/C=C/C(=O)N2CCC=CC2=O)cc(OC)c1OC	62.3%	109%	84.3%	82.8%	76%	28.9%	-68.2% (active)	72.3%	29.5%	5.08% (active)
NS(=O)(=O)c1ccc(-n2nc(-c3ccc(Cl)cc3)ccc2=O)cc1	91.1%	103%	110%	94.3%	98%	90.9%	16%	95.4%	92.9%	113%
CN(C)CCCOc1c(Br)cc(/C=C/C(=O)N(C)CCc2cc(Br)c(OCCCN(C)C)c(Br)c2)cc1Br	81.5%	95.7%	59.5%	82.3%	23.1%	48.7%	13.5%	41.5%	63.7%	39.3%
CC1=C2C(=C[C@@](C)(CO)[C@@H]2OC(=O)N(C)CCN(C)C(=O)OC(C)(C)C)C(=O)[C@](C)(O)C12CC2	11.8%	106%	59.7%	9.97% (active)	3.77% (active)	8.11% (active)	57.7%	10.4%	65.1%	40.1%
CC(C)(C)NCC(O)COc1c(Br)c(Br)c(Br)c2c1OC(C)(C)C2 (stereo not given)	-0.995% (active)	42.5%	-19.3% (active)	-84.9% (active)	-63.7% (active)	-57.7% (active)	-76.8% (active)	-71.9% (active)	-91.6% (active)	-58.3% (active)
COc1cc(/C=C2/Oc3cc4occc4c(OC)c3C2=O)ccc1OCC(=O)Nc1ccncc1	94.1%	95%	97.3%	85.7%	104%	97.4%	85.4%	101%	101%	107%
